# Measured values reported in PMC7862700, “An all-to-all approach to the identification of sequence-specific readers for epigenetic DNA modifications on cytosine”.
# Legend:
# Experiment in all cases: DAPPL (digital affinity profiling via proximity ligation, sequencing); 10 mM Tris-HCl pH 7.5, 50 mM NaCl, 1 mM DTT, 4% glycerol, room temperature, 30 min; GST-TFs on glutathione beads, 16-mer random dsDNA library, 0.1% formaldehyde crosslink after washing; high values mean tight binding
# FEV = target: T1, FEV (Homo sapiens, UniProt Q99581 1-238); conditions: protein: recombinant; tags: N-terminal GST; dsDNA, one strand shown
# T1 sequence: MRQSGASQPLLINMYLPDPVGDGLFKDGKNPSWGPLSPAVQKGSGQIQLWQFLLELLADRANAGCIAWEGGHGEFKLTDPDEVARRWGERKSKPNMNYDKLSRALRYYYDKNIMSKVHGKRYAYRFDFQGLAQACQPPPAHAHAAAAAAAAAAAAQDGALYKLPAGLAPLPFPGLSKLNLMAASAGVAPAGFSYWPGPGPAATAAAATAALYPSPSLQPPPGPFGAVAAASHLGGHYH
# Outline: (§1)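 Each value of binding signal is a hexamer's read frequency for a factor divided by the same hexamer's frequency in the tag-only sample. Barcoded, bead-captured GST fusions of human transcription factors made in yeast were pooled with that sample and incubated with 200 nmole of a random double-stranded 16-mer DNA library in Tris/NaCl/DTT/glycerol buffer at room temperature for 30 min. Washing, 0.1% formaldehyde crosslinking, proximity ligation, PCR and Illumina NextSeq500 sequencing followed.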
# ETV5 = ETV5 (Homo sapiens, UniProt P41161 1-510); conditions: protein: recombinant; tags: N-terminal GST; dsDNA, one strand shown
# Outline: as §1
# HSF1 = HSF1 (Homo sapiens, UniProt Q00613 1-529); conditions: protein: recombinant; tags: N-terminal GST; chain copies: 3; dsDNA, one strand shown
# Outline: as §1
# SPIC = target: T2, SPIC (Homo sapiens, UniProt Q8N5J4 1-248); conditions: protein: recombinant; tags: N-terminal GST; dsDNA, one strand shown
# T2 sequence: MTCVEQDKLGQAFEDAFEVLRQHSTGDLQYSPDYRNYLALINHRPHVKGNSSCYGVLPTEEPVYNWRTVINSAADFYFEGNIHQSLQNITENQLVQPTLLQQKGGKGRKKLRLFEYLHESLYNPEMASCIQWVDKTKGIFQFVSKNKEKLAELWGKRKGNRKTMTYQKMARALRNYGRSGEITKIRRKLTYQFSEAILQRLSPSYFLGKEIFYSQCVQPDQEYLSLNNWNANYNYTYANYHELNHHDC
# Outline: as §1
# ELF4 = ELF4 (Homo sapiens, UniProt Q99607 1-663); conditions: protein: recombinant; tags: N-terminal GST; dsDNA, one strand shown
# Outline: as §1
# ELK4 = target: T3, ELK4 (Homo sapiens, UniProt P28324-2 1-405); conditions: protein: recombinant; tags: N-terminal GST; dsDNA, one strand shown
# T3 sequence: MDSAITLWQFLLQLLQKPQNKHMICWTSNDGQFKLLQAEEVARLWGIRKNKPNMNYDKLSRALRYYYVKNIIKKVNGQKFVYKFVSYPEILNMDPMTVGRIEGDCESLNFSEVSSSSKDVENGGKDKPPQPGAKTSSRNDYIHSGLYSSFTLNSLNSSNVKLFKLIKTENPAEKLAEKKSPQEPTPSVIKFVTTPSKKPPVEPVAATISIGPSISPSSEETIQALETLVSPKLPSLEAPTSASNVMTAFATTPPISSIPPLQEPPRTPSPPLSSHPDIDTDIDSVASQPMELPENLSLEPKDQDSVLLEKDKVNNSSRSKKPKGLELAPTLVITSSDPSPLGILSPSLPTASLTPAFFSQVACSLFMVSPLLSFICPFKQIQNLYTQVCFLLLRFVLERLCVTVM
# Outline: as §1
# ETV2 = target: T4, ETV2 (Homo sapiens, UniProt O00321 1-342); conditions: protein: recombinant; tags: N-terminal GST; dsDNA, one strand shown
# T4 sequence: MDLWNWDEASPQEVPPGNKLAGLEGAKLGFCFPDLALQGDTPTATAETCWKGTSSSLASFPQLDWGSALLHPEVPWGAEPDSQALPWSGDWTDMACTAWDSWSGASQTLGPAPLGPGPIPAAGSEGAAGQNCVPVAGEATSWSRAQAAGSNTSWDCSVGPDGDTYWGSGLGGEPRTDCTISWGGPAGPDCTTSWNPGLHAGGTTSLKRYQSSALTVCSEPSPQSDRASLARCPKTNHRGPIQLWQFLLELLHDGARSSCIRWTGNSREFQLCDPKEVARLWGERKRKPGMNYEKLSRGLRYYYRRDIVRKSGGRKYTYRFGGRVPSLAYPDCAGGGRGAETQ
# Outline: as §1
# ELF3 = target: T5, ELF3 (Homo sapiens, UniProt P78545 1-371); conditions: protein: recombinant; tags: N-terminal GST; dsDNA, one strand shown
# T5 sequence: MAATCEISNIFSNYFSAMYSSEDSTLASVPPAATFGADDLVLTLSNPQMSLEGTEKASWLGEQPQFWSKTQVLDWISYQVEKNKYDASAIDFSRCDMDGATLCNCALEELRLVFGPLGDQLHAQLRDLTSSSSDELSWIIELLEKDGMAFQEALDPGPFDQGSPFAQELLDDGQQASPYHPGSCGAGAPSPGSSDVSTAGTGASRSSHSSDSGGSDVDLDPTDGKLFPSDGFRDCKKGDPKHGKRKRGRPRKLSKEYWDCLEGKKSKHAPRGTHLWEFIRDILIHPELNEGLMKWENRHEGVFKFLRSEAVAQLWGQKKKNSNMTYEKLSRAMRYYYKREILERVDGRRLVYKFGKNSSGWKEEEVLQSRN
# Outline: as §1
# CRX = CRX (Homo sapiens, UniProt O43186 1-299); conditions: protein: recombinant; tags: N-terminal GST; dsDNA, one strand shown
# Outline: as §1
# Chain of CRX (O43186 whole entry): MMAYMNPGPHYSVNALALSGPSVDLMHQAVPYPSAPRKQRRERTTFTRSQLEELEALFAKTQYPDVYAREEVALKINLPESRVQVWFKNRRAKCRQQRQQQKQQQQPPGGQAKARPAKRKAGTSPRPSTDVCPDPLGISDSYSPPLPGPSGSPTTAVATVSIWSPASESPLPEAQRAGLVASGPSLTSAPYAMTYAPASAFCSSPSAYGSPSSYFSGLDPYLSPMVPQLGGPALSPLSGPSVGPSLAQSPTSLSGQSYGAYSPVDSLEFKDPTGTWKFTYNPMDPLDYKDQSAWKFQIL
# Chain of HSF1 (Q00613 whole entry): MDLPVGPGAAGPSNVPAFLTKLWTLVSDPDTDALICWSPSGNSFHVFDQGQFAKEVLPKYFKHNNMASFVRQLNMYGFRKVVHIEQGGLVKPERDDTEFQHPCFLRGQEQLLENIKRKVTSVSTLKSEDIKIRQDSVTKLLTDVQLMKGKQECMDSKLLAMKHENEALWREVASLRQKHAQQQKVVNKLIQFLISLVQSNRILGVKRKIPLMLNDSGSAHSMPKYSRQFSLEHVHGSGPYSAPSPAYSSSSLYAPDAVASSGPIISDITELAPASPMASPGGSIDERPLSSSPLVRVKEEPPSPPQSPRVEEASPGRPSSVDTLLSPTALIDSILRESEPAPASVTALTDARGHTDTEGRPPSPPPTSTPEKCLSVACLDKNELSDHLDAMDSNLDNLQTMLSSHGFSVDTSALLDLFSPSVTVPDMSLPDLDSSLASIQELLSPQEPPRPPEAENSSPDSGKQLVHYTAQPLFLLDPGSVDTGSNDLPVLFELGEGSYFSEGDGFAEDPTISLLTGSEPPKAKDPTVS
# Chain of ELF4 (Q99607 whole entry): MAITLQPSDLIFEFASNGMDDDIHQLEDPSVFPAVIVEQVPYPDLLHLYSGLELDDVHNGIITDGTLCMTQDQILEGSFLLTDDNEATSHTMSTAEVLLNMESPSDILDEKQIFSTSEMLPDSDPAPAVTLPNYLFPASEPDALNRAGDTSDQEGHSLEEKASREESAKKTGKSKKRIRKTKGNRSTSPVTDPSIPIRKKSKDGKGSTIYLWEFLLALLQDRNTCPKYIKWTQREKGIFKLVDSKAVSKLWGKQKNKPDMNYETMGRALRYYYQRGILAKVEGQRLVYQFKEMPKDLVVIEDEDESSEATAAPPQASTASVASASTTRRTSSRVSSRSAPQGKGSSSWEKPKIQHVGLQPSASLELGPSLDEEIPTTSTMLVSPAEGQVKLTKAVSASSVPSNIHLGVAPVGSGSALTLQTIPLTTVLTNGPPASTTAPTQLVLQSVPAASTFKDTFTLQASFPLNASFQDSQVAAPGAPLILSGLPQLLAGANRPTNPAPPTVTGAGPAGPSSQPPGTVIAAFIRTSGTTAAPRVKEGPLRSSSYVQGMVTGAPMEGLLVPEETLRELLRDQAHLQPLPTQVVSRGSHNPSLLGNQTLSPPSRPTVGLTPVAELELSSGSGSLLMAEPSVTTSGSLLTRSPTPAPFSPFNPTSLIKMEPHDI
# Chain of ETV5 (P41161 whole entry): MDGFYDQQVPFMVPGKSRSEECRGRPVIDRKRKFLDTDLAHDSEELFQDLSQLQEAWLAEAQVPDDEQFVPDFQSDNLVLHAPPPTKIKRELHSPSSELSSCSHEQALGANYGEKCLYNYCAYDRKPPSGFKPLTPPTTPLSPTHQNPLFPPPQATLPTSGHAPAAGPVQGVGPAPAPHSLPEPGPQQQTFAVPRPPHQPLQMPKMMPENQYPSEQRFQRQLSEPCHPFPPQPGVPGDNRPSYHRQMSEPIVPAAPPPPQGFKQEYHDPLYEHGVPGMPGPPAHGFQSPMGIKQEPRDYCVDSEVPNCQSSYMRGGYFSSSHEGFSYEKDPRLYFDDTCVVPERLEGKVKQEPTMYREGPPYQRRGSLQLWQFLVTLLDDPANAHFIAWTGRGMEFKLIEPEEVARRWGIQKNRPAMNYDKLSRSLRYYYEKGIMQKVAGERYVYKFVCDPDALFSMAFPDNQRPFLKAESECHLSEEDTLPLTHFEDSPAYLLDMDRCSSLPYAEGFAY
sequence,measurement,setting,value
ATAAAT,binding signal,FEV,"1.11 fold enrichment (6-mer frequency, TF over GST control)"
same,binding signal,ETV5,"1.22 fold enrichment (6-mer frequency, TF over GST control)"
same,binding signal,HSF1,"1.41 fold enrichment (6-mer frequency, TF over GST control)"
same,binding signal,SPIC,"1.16 fold enrichment (6-mer frequency, TF over GST control)"
same,binding signal,ELF4,"1.16 fold enrichment (6-mer frequency, TF over GST control)"
same,binding signal,ELK4,"1.17 fold enrichment (6-mer frequency, TF over GST control)"
same,binding signal,ETV2,"1.13 fold enrichment (6-mer frequency, TF over GST control)"
same,binding signal,ELF3,"1.24 fold enrichment (6-mer frequency, TF over GST control)"
same,binding signal,CRX,"1.75 fold enrichment (6-mer frequency, TF over GST control)"
